Laboratory results from ChEMBL document CHEMBL1961873, “Compounds: GSK PKIS; Assays: Nanosyn kinase panel” (2012).
Where “and” joins values, the source holds several entries; their conditions need not be identical. Equal values may be shown once.

Legend:
[1] = target: Rho-associated protein kinase 1 (Homo sapiens) (UniProt Q13464); settings: at 1 µM;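 note: reported values are mean percent inhibition of ROCK1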
[2] = target: Rho-associated protein kinase 2 (Homo sapiens) (UniProt O75116); settings: at 0.1 µM
Chain of Rho-associated protein kinase 2 (Homo sapiens) (O75116 whole entry, looked up): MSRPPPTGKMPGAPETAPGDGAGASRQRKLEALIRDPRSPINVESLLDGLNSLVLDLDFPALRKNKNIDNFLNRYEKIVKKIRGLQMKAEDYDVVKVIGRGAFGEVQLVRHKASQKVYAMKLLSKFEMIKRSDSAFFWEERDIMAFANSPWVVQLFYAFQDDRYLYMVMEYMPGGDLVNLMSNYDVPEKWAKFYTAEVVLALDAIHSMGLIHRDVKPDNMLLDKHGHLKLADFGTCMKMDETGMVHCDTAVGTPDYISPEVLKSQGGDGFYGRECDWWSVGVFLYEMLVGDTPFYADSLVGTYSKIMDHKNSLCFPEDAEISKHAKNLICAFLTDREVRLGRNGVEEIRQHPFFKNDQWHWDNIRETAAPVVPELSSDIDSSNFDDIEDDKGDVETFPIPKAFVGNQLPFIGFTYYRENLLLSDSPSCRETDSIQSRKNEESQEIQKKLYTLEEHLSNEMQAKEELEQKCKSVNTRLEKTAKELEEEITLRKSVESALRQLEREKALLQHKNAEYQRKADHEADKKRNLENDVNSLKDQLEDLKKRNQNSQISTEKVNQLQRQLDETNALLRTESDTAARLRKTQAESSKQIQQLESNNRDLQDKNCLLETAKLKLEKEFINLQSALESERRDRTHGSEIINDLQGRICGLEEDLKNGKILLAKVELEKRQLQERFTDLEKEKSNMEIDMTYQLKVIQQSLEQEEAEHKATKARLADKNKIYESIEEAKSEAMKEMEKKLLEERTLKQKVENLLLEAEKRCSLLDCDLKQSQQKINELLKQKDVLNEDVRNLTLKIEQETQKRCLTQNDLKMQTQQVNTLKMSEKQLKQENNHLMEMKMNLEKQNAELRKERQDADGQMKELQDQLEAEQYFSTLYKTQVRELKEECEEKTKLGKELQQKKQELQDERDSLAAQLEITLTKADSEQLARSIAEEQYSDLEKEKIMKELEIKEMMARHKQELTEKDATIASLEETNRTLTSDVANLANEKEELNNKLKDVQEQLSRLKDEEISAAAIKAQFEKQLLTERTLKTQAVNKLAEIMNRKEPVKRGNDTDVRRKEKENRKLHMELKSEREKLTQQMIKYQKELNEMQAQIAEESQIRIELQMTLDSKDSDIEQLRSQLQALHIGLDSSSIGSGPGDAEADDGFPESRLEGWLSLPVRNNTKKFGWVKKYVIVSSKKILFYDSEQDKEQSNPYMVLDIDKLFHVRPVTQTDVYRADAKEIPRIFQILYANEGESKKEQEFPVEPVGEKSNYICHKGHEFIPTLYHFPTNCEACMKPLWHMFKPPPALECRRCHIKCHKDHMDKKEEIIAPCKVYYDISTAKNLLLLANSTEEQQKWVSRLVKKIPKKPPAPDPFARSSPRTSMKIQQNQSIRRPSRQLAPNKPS

[3] = target: Rho-associated protein kinase 2 (Homo sapiens) (UniProt O75116); settings: at 1 µM
[4] = target: Ribosomal protein S6 kinase alpha-1 (Homo sapiens) (UniProt Q15418); settings: at 0.1 µM
[5] = target: Ribosomal protein S6 kinase alpha-1 (Homo sapiens) (UniProt Q15418); settings: at 1 µM
[6] = target: Ribosomal protein S6 kinase alpha-3 (Homo sapiens) (UniProt P51812); settings: at 0.1 µM
Chain of Ribosomal protein S6 kinase alpha-3 (Homo sapiens) (P51812 whole entry): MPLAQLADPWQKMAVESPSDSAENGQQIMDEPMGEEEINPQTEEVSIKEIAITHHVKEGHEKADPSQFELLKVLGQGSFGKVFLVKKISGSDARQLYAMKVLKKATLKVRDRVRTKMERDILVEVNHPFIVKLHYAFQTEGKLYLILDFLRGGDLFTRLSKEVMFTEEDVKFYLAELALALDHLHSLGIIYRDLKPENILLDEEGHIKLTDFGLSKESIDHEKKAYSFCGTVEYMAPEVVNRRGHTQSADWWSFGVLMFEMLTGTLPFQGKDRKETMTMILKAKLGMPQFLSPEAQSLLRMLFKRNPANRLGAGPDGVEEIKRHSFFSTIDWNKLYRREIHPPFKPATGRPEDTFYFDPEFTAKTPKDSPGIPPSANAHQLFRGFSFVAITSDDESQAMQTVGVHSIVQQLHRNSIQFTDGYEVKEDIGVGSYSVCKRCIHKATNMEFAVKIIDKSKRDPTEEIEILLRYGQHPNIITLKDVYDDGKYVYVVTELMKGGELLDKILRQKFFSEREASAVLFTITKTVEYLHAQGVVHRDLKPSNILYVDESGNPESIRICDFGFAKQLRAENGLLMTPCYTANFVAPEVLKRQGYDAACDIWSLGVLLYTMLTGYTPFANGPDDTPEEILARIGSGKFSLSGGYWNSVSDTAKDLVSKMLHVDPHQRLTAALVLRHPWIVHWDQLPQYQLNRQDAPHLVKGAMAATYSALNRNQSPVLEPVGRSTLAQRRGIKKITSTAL

[7] = target: Ribosomal protein S6 kinase alpha-3 (Homo sapiens) (UniProt P51812); settings: at 1 µM
[8] = target: Ribosomal protein S6 kinase alpha-2 (Homo sapiens) (UniProt Q15349); settings: at 0.1 µM
Chain of Ribosomal protein S6 kinase alpha-2 (Homo sapiens) (Q15349 whole entry): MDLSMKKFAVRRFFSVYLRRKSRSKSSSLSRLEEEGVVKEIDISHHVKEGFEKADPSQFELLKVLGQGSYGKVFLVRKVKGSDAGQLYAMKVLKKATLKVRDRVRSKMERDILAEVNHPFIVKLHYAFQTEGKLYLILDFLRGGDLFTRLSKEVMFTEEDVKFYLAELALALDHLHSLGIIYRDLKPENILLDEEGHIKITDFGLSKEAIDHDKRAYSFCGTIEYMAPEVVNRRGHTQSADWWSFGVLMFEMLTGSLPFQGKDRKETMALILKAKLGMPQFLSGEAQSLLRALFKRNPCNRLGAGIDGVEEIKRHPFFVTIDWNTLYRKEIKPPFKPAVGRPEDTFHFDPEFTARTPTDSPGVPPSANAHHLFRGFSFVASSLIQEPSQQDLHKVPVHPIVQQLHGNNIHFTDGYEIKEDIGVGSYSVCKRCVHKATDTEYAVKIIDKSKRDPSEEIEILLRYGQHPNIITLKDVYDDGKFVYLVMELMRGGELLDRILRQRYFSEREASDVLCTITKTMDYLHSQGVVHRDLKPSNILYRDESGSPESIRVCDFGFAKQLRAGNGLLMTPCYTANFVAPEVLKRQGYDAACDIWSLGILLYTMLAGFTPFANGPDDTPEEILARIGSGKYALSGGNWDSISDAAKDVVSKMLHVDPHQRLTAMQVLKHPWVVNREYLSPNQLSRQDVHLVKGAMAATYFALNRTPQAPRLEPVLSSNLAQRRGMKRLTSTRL

[9] = target: Ribosomal protein S6 kinase alpha-2 (Homo sapiens) (UniProt Q15349); settings: at 1 µM
[10] = target: Ribosomal protein S6 kinase alpha-6 (Homo sapiens) (UniProt Q9UK32); settings: at 0.1 µM;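 note: reported value is the mean inhibition of RSK4, from the GSK PKIS kinase inhibitor screen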
Chain of Ribosomal protein S6 kinase alpha-6 (Homo sapiens) (Q9UK32 whole entry): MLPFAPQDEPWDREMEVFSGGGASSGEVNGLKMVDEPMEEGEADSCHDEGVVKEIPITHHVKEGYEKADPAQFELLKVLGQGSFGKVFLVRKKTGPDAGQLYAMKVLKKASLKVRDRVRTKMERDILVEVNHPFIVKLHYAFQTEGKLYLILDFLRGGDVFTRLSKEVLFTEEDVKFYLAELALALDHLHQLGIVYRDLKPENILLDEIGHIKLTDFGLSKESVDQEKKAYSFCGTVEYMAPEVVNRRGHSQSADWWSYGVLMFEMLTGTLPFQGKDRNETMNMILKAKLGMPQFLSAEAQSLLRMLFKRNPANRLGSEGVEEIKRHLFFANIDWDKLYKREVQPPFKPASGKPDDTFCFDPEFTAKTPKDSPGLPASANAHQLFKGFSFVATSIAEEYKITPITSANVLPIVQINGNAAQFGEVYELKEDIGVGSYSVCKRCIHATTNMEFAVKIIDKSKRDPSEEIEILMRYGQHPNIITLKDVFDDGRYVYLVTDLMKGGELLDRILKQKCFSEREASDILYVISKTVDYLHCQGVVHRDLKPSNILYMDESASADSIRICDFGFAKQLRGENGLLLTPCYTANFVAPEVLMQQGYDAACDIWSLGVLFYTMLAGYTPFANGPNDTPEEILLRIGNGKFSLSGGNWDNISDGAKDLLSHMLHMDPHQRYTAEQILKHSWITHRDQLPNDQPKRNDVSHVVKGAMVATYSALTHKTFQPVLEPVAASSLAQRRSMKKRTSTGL

Chain of Rho-associated protein kinase 1 (Homo sapiens) (Q13464 2-1354 limits assumed): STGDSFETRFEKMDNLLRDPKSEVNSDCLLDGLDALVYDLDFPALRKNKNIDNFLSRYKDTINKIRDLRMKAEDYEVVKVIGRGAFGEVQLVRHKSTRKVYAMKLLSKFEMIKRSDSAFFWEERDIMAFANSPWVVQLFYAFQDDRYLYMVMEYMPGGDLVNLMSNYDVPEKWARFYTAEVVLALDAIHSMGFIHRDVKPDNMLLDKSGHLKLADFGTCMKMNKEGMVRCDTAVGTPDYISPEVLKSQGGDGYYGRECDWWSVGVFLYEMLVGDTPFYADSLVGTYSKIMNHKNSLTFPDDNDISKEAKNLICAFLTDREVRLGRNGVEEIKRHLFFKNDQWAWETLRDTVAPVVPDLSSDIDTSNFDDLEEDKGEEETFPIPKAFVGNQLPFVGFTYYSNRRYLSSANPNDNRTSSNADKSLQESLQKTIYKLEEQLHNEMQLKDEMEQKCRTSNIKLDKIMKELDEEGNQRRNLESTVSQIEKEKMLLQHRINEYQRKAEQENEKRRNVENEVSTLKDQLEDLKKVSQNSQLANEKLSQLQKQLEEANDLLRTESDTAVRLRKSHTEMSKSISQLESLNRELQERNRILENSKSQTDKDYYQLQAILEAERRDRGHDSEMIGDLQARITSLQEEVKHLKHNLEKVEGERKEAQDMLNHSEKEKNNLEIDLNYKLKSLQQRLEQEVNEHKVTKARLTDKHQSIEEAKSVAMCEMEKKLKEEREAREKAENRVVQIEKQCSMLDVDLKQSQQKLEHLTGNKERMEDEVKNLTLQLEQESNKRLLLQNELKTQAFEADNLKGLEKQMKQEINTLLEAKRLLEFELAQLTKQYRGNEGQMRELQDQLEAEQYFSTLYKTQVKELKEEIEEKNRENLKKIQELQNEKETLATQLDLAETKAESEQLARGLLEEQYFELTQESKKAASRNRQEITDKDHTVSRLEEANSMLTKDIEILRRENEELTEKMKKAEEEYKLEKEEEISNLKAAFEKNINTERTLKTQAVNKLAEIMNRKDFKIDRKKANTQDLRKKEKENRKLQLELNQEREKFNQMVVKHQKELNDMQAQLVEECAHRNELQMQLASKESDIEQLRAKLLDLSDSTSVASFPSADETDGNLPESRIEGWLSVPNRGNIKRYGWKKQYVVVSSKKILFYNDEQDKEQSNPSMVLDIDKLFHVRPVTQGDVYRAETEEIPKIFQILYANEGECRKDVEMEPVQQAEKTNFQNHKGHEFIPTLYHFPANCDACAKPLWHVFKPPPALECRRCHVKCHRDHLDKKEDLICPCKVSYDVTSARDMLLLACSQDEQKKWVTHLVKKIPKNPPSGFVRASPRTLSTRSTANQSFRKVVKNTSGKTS

Row | Structure (SMILES) | inhibition [1] | inhibition [2] | inhibition [3] | inhibition [4] | inhibition [5] | inhibition [6] | inhibition [7] | inhibition [8] | inhibition [9] | inhibition [10]
1 | CN(C)CCNC(=O)Nc1ccc(N(C)c2ccnc(Nc3ccc(CS(C)(=O)=O)cc3)n2)cc1 | 19.8% | 5.05% | 24% | 2.03% | 2.41% | 0.87% | 2.03% | 2.14% | 4.06% | 1.56%
2 | COc1cccc(Nc2nccc(-c3cnn4ncccc34)n2)c1 | 6.3% | 2.21% | 15.4% | 0.64% | 4.33% | -0.39% | 2.48% | -0.61% | 2.4% | -1.37%
3 | CS(=O)(=O)CCNCc1ccoc1-c1ccc2ncnc(Nc3ccc(OCc4ccccc4)cc3)c2c1 | -0.69% | -1.1% | 0.07% | 0.19% | -0.1% | -0.27% | -0.04% | 1.27% | 1.14% | -0.31%
4 | Nc1nonc1-c1nc2cnccc2n1C1CC1 | 79.3% and 77.8% | 56.4% and 54.3% | 81% and 77.9% | 66.3% and 63.6% | 84.2% and 79.4% | 46.1% and 47% | 79% and 75.8% | 67% and 69.5% | 90.9% and 91.2% | 10.3% and 11.7%
5 | OCCCNc1nccc(-c2c(-c3ccc(F)cc3)nn3cc(C(F)(F)F)ccc23)n1 | 2.58% | 2.07% | 2.72% | 1.23% | 2.41% | 0.38% | 1.08% | 1.69% | 2.43% | 0.24%
6 | COC(=O)Nc1nc2ccc(Oc3ccc(NC(=O)Nc4cc(C(F)(F)F)ccc4F)cc3)cc2s1 | 1.94% | 0.66% | 1.17% | 1.59% | 2.46% | 0.8% | 2.83% | 3.19% | 13.1% | 0.36%
7 | O=C(Nc1n[nH]c2nnc(-c3cccnc3)cc12)C1CC1 | 1.3% | 0.06% | 0.61% | 0.83% | 0.39% | 0.41% | 0.86% | 0.73% | 1.89% | 0.32%
8 | c1cnn2ncc(-c3ccnc(NCCCN4CCOCC4)n3)c2c1 | 4.7% | 4.49% | 4.16% | 1.74% | 4.45% | 0.98% | 2.86% | 1.93% | 3.97% | -0.14%
9 | CNC(=O)c1cncc(/C=C/c2ccccc2C)c1 | 1.27% | 4.29% | 8.78% | 2.39% | 4.99% | 2.14% | 3.84% | 0.87% | 2.74% | 0.45%
10 | O=C(O[C@H]1CN[C@H](C#Cc2cc3ncnc(Nc4ccc(OCc5cccc(F)c5)c(Cl)c4)c3s2)C1)N1CCOCC1 | 1.71% | 4.15% | 8.38% | 1.45% | 6.91% | 1.55% | 5.86% | 2.72% | 3.4% | 2.22%
11 | CCS(=O)(=O)c1ccc(OC)c(Nc2ncc(-c3cccc(F)c3)o2)c1 | 2.95% | 3.63% | 3.95% | 2.84% | 6.08% | 1.12% | 13.6% | 4.07% | 5.22% | 2.2%
12 | CC1=C(C(=O)Nc2ccc3[nH]nc(C)c3c2)C(c2ccc(C(F)(F)F)cc2)CC(=O)N1 (stereo not given) | 89.8% | 70.3% | 83.8% | 2.72% | 11.3% | 1.64% | 17.2% | 1.77% | 9.89% | 3.48%
13 | CS(=O)(=O)CCNCc1ccc(-c2ccc3ncnc(Nc4ccc(OCc5cccc(C(F)(F)F)c5)cc4)c3c2)o1 | 3.01% | 2.07% | 3.5% | 0.96% | 2.45% | -0.35% | 3.53% | 1.21% | 2.69% | 0.05%
14 | CN1CCN(Cc2ccc(-c3cc4ncnc(Nc5ccc(OCc6cccc(F)c6)c(Cl)c5)c4s3)o2)CC1 | 2% and 0.89% | 1.84% and 3.91% | 2.16% and 8.24% | 0.86% and 2.44% | 3.31% and 6.74% | 0.78% and 2.19% | 4.15% and 7.1% | 2.32% and 1.76% | 3.34% and 4.93% | 1.22% and 1.16%
15 | Cn1c(-c2nonc2N)nc2cnccc21 | 52.4% | 20% | 67.5% | 9.65% | 44.8% | 3.58% | 23% | 8.32% | 41.4% | 2.49%
16 | O=C(O[C@H]1CN[C@H](C#Cc2cc3ncnc(Nc4ccc5c(cnn5Cc5ccccc5)c4)c3s2)C1)N1CCOCC1 | -2.07% | -1.02% | -1.36% | -1.77% | -0.14% | 0.74% | 1.52% | -0.5% | -1.02% | -1.39%

Row | Structure (SMILES) | inhibition [1] | inhibition [2] | inhibition [3] | inhibition [4] | inhibition [5] | inhibition [6] | inhibition [7] | inhibition [8] | inhibition [9] | inhibition [10]
17 | FC(F)(F)CNc1nccc(-c2cnn3ncccc23)n1 | -0.11% | 1.53% | 0.94% | -0.21% | 1.24% | 1.65% | 2.69% | 0.89% | 1.84% | 0.72%
18 | Nc1ncnc2occ(-c3ccc(NC(=O)Nc4cc(C(F)(F)F)ccc4F)cc3)c12 | 10.2% and 6.77% | 7.01% and 2.27% | 40% and 27.8% | 9.06% and 4.67% | 46.6% and 34.2% | 3.22% and 1.04% | 22.5% and 15.8% | 9.18% and 5.3% | 51.1% and 37.7% | -2.74% and 0.37%
19 | COc1ccc(Nc2ncc(-c3ccccc3)o2)cc1OC | 2.03% | -0.31% | 2.22% | 0.28% | 2.18% | 0.01% | 2.14% | 1.32% | 4.35% | 0.4%
20 | COc1ccc2ncn(-c3cc(O[C@H](C)c4ccccc4C(F)(F)F)c(C(N)=O)s3)c2c1 | 0.18% | -0.01% | -0.4% | 0.85% | 3.85% | 1.38% | 6.99% | 0.69% | 2.5% | 1.31%
21 | CC1(C)CC(n2cnc(-c3ccc(F)cc3)c2-c2ccnc(N)n2)CC(C)(C)N1 | 1.6% | 1.54% | 1.8% | 1.07% | 1.93% | 1.45% | 2.77% | 1.16% | 1.53% | 0.66%
22 | COc1cc(N2CCN(C(C)C)CC2)ccc1Nc1nc(Nc2cccc3ncccc23)c2cc[nH]c2n1 | 0.37% | 0.02% | 0.45% | 0.19% | 3.05% | 1.66% | 5.2% | 1.37% | 3.33% | 0.58%
23 | O=C1Nc2ccccc2/C1=C1\CCc2cc(O)ccc21 | 2.49% | 2.95% | 3.95% | 5.76% | 28.4% | 4.82% | 27% | 9.8% | 42.1% | 7.24%
24 | Cc1c2ccc(N(C)c3ccnc(Nc4cccc(S(N)(=O)=O)c4)n3)cc2nn1C | 1.97% | 2.24% | 2.37% | 2% | 3.33% | 1.97% | 3.86% | 3.56% | 5.15% | 2.42%
25 | N#Cc1cccc(Nc2ncc(-c3ccccc3)o2)c1 | 0.71% | 2% | 6.5% | 0.19% | 3.79% | 0.02% | 1.64% | 1.14% | 1.32% | -0.19%
26 | CC1=C(C(=O)Nc2ccc3[nH]ncc3c2)C(c2ccc(F)cc2)N=C(c2ccc(C(F)(F)F)nc2)N1 (stereo not given) | 73.2% | 35.7% | 75% | 0.61% | 4.49% | -0.02% | 2.71% | 1.05% | 3.76% | 0.55%
27 | CNC(=O)c1ncccc1Nc1nc(Nc2cc3c(cc2OC)CCCN3C(=O)CN(C)C)nc2[nH]ccc12 | 8.73% | 3.75% | 8.67% | 5.58% | 25.8% | 2.99% | 14.5% | 3.13% | 7.32% | 3.92%
28 | Nc1nccc(-c2c(-c3ccc(F)cc3)ncn2C2CCNCC2)n1 | 0.03% and 1.75% | -3.31% and 1.51% | -3.28% and 1.52% | -1.25% and 0.52% | 1.83% and 2.8% | -1.12% and 0.34% | 0.29% and 1.05% | -1.68% and 0.37% | 0.91% and 1.92% | -2.38% and 0.34%
29 | COc1cccc(-n2ncc3c(N/N=C/c4ccc(C(=O)NCCN(C)C)cc4)ncnc32)c1 | 7.32% | 5.29% | 9.45% | 1.48% | 6.32% | 0.89% | 5.65% | 1.89% | 8.18% | 2.38%
30 | CCn1c(-c2nonc2N)nc2cncc(C(=O)NCCNC)c21 | 91.6% | 80.6% | 90.4% | 62.3% | 88.3% | 54.5% | 78.7% | 25.4% | 73.8% | 9.72%
31 | Fc1cccc(COc2ccc(Nc3ncncc3C#Cc3ccccc3)cc2Cl)c1 | 1.47% | 3.76% | 7.12% | 3.37% | 6.51% | 1.92% | 4.01% | 3.21% | 2.81% | 1.21%
